This passage reports Potency, activity change, negative = viability loss and activity change, negative = cell killing results from PubChem BioAssay (NCATS).

Where “and” joins values, the source holds several entries; their conditions need not be identical. Identical values can stand only once. Results filed as inconclusive are left out. A structure can be active in one record and inactive in another. Calls of active or inactive are those of the source. Calls follow the shape of the dose curve; as a rule, active = well fitted curve in the direction sought with a large enough effect; inconclusive = small, poorly fitted or top-dose-only effect, or another doubt; inactive = no such curve, though single readings can be large; an effect the other way counts as inactive or inconclusive.

The nature of assay [1]: Primary qHTS for inhibitors of nuclear receptor binding SET domain protein 2 (NSD2) in an isogenic RCH-ACV NSD2 p.E1099K mutant (9B) (AID 1645876).
The nature of assay [2]: Primary qHTS for inhibitors of nuclear receptor binding SET domain protein 2 (NSD2) in an RCH-ACV wild type WT cells (2C) (AID 1645877).
% is scaled to controls: 0 for no effect and ±100 for the full control effect; potency is read from the fitted curve at half-maximal effect.
Also: nearly all actives have a fitted effect of over 70% in size.

Consider `CC1CCCC[C@H]2C(=O)C=C[C@H](O)[C@@H]2CC(=O)O1` (some centres undefined), for which the Potency was 3.25 µM (active) in assay [1] and 2.05 µM (active) in assay [2].
Take `Cc1nc2ccc(CN(C)c3ccc(C(=O)NC(CCC(=O)O)C(=O)O)s3)cc2c(=O)[nH]1` (centres undefined): the Potency in assay [1] and in assay [2] was 0.0092 µM (active) throughout.
Turning to `CC(C)C[C@@H](N)C(=O)N[C@H]1C(=O)N[C@@H](CC(N)=O)C(=O)N[C@H]2C(=O)N[C@H]3C(=O)N[C@H](C(=O)N[C@H](C(=O)O)c4cc(O)cc(O)c4-c4cc3ccc4O)[C@H](O)c3ccc(c(Cl)c3)Oc3cc2cc(c3O[C@@H]2O[C@H](CO)[C@@H](O)[C@H](O)[C@H]2O[C@H]2C[C@](C)(N)[C@H](O)[C@H](C)O2)Oc2ccc(cc2Cl)[C@H]1O`, the Potency entry in assay [1] and in assay [2] was “inactive” each time.
As for `C=CC(=O)Nc1ccc(CN2C(=O)N(c3cc(OC)cc(OC)c3)Cc3cnc(Nc4ccc(N5CCN(C)CC5)cc4)nc32)cc1`, the Potency in assay [1] is 1.46 µM (active); in assay [2] it was 0.817 µM (active).
Take `CC1(C)CCCC2(C)C1C(OC(=O)/C=C/C=C/C=O)C=C1COC(=O)C12O` (centres undefined): the Potency was 7.09 µM (active) in assay [1] and 3.55 µM (active) in assay [2].
The corresponding values for `C=C1C(=O)OC2/C=C(\C)CC/C=C(\C)CC(OC(C)=O)C12` (centres undefined) are 12.9 µM (active) and 6.49 µM (active).
The corresponding values for `C[C@@H]1O[C@@H](O[C@H]2[C@@H](OC(=O)[C@]34CCC(C)(C)CC3C3=CCC5[C@@]6(C)C[C@H](O)[C@H](O[C@@H]7O[C@H](CO)[C@@H](O)[C@H](O)[C@H]7O[C@@H]7OC[C@@H](O)[C@H](O)[C@H]7O)[C@@](C)(C(=O)O)C6CC[C@@]5(C)[C@]3(C)CC4)OC[C@H](O)[C@@H]2O)[C@H](O)[C@H](O)[C@H]1O[C@@H]1OC[C@@H](O)[C@H](O)[C@H]1O` (some centres undefined) are 1.54 µM (active) and 2.18 µM (active).
On to `C[C@@H]1COCCN1c1cc(=O)n2c(n1)N(Cc1cncc(Cl)c1)[C@H](C(F)(F)F)CC2`, for which the Potency in assay [1] was 6.51 µM (active); in assay [2] it was 6.51 µM (active) and inactive.
In the case of `C[C@]12CC[C@@H]3c4ccc(O)c(O)c4CC[C@H]3[C@@H]1CCC2=O`, the Potency in assay [1] was 18.3 µM (active); in assay [2], 11.5 µM (active).
The like results for `COc1cc(/C=C/C(=O)NCCn2c(C(F)(F)F)cc3ccccc32)cc(OC)c1OC` were, in that order, “inactive” and “inactive”.
The corresponding values for `Cn1ncc(Cl)c1-c1cc(C(=O)N[C@H](CN)Cc2ccc(F)c(F)c2)oc1Cl` are 0.649 µM (active) and 0.515 µM (active).
As to `C=C1CC2OC(=O)C(=C)C2C(O)/C=C(\C)CCC1O` (centres undefined), the Potency was 18.3 µM (active) in assay [1] and 16.3 µM (active) in assay [2].
`C/C(=C\CO[C@@H]1O[C@H](CO[C@H]2OC[C@](O)(CO)[C@H]2O)[C@@H](O)[C@H](O)[C@H]1O)C(C)(C)O`: the Potency result in assay [1] and in assay [2] was “inactive” in each case.
Regarding `CC(C)n1cnc2c(-c3cnc(N)nc3)nc(N3CCOCC3)nc21`, the Potency in assay [1] is 0.159 µM (active); in assay [2], 0.224 µM (active).
The corresponding values for `CC(=O)CC(=O)Nc1ccc(Cl)c(C(F)(F)F)c1` are 20.5 µM (active) and 10.3 µM (active).
The corresponding values for `C=C(C)C(=O)O[C@H]1[C@H]2C(=C)C(=O)O[C@@H]2C[C@@H](C)[C@@H]2O[C@@H]2C(=O)[C@](C)(O)[C@@H]1OC(=O)C(=C)C` are 1.78 µM (active) and 1.26 µM (active).
For the compound `C=CCNC1=C2C[C@@H](C)C[C@H](OC)[C@H](O)[C@@H](C)/C=C(\C)[C@H](OC(N)=O)[C@@H](OC)/C=C\C=C(/C)C(=O)NC(=CC1=O)C2=O`, the Potency in assay [1] was 3.32 µM (active); in assay [2], 2.63 µM (active).
In the case of `Cn1ncc2cc(-c3cnc(N)c(Cl)c3N3CCC4(CCNC4=O)CC3)ccc21`, the Potency in assay [1] is 2.05 µM (active) and 3.72 µM (active); in assay [2], 0.0934 µM (active).
For `CC(C)/C=C1\NC(=O)C(C(C)C)n2c1nc1ccccc1c2=O` (centres undefined), the Potency result in assay [1] and in assay [2] was “inactive” throughout.
`C#CCCCn1cc(-c2cccc3c2N[C@H](C)CC(=O)N3)cn1`: the results for the Potency in assay [1] and in assay [2] were 23 µM (active) and 14.5 µM (active), respectively.
With `CC(=O)OC1CC(C)(C(=O)O)CC2C3=CC(=O)C4C5(C)CCC(OC6OC(C(=O)O)C(O)C(O)C6OC6OC(C(=O)O)C(O)C(O)C6O)C(C)(C)C5CCC4(C)C3(C)CCC12C` (centres undefined), in assay [1], the activity change, negative = viability loss was -3.77% [at 9.23 µM] (inactive). The activity change, negative = cell killing in assay [2] is -8.59% [at 9.23 µM] (inactive).
Regarding `C=C1[C@@H](OC(C)=O)CC[C@@]2(C)[C@@H](OC(C)=O)[C@H](OC(C)=O)C3=C(C)C[C@H](OC(=O)C(C)CC)[C@@H]([C@@H](OC(C)=O)[C@H]12)C3(C)C` (some centres undefined), the Potency in assay [1] and in assay [2] was 1.21 µM (active) in each case.
As to `C=C[C@]1(C)C[C@H](O)[C@H]2C(=C)C(=O)O[C@@H]2[C@H]1C(=C)CO`, the Potency in assay [1] is 18.3 µM (active); in assay [2] it was 14.5 µM (active).
As to `COc1cc(C(C)=O)c(OC)c2c1OC(C)(C)C=C2`, the Potency result in assay [1] and in assay [2] was “inactive” in each case.
For `Cc1nnc(C[C@@H]2C=C(c3ccc(Cl)cc3)c3ccccc3-n3c(C)nnc32)o1`, the Potency in assay [1] is 0.332 µM (active); in assay [2], 0.296 µM (active).
The corresponding values for `COC1CC(O[C@H]2CC[C@]3(C)C4CC[C@]5(C)C(C6=CC(=O)OC6)=CCC56OC46CC[C@@H]3C2)OC(C)C1O[C@@H]1O[C@H](CO[C@@H]2O[C@H](CO)[C@@H](O)[C@H](O)[C@H]2O)[C@@H](O)[C@H](O)[C@H]1O` (some centres undefined) are 1.54 µM (active) and 2.75 µM (active).
For the compound `C=C1C(=O)OC2/C=C(\COC(C)=O)CC/C=C(\C=O)CC(OC(=O)CC(C)C)C12` (centres undefined), the values for the Potency in assay [1] and in assay [2] were 2.24 µM (active) and 1.59 µM (active), respectively.
On to `Cc1ccc(NC(=O)c2ccc(CN3CCNCC3)cc2)cc1Nc1nccc(-c2cccnc2)n1`, for which the Potency in assay [1] was 16.3 µM (active) and 14.8 µM (active); in assay [2], 18.3 µM (active) and 14.8 µM (active).
Turning to `C=C1C(=O)O[C@@H]2C[C@H](C)[C@@H]3CC(=O)C(C)=C3C[C@H]12`, the values for the Potency in assay [1] and in assay [2] were 4.59 µM (active) and 2.58 µM (active), respectively.
The like results for `O=C(O)C1=CO[C@@H](O[C@@H]2O[C@H](CO)[C@@H](O)[C@H](O)[C@H]2O)[C@@H]2C(CO)=CC[C@H]12` were, in that order, “inactive” and “inactive”.
As to `N#Cc1ccnc(Nc2cc(C3CCN(C4COC4)CC3)cc(N3CCC(F)(F)C3)n2)c1`, the Potency in assay [1] is 2.91 µM (active) and 934 nM (active); in assay [2], 2.59 µM (active) and 525 nM (active).
Regarding `COc1ccccc1C(=O)Nc1cccc(NC(=O)c2cccc(C)c2)c1`, the Potency result in assay [1] and in assay [2] was “inactive” in each case.
`C[C@H](Nc1ncnc2nc[nH]c12)c1cc2cccc(Cl)c2c(=O)n1-c1ccccc1`: the Potency in assay [1] was 4.09 µM (active) and 372 nM (active); in assay [2], 7.28 µM (active) and 4.68 µM (active).
As to `C=C[C@@]1(C)C=C2C(=O)C(O)=C3[C@](C)(C(=O)O)CC[C@@H]4C[C@]34[C@]2(O)C(=O)C1`, the Potency is 10.1 µM (active) in assay [1] and 2.53 µM (active) in assay [2].
With `C1=Cc2ccccc2C(=C2CCN(CCCCc3nn[nH]n3)CC2)c2ccccc21`, the Potency result in assay [1] and in assay [2] was “inactive” in each case.
Turning to `C/C1=C/CCC2=CC(OC2=O)C(C)(C)/C=C/C1=O` (centres undefined), the Potency in assay [1] was 0.578 µM (active); in assay [2], 0.459 µM (active).
The like results for `COc1cc(S(C)(=O)=O)ccc1Nc1nc2ccc(-c3ccc(NC(=O)[C@H](C)c4ccc(F)cc4)cc3)cn2n1` were, in that order, 0.742 µM (active) and 0.417 µM (active).
The like results for `Cc1ccc(-c2c(C(=O)CCl)n(CCCO)c3ncnc(N)c23)cc1` were, in that order, 20.5 µM (active) and 23 µM (active).
The like results for `CCCCCCCCC(=O)N[C@H](CN1CCCC1)[C@H](O)c1ccc2c(c1)OCCO2` were, in that order, 23 µM (active) and 18.3 µM (active).
As for `CC(C)(F)CC(NC(c1ccc(-c2ccc(S(C)(=O)=O)cc2)cc1)C(F)(F)F)C(=O)NC1(C#N)CC1` (centres undefined), the Potency result in assay [1] and in assay [2] was “inactive” in each case.
Regarding `C[C@H]1CC[C@@]2(OC1)O[C@H]1CC3[C@@H]4CC[C@@H]5C[C@@H](O[C@@H]6O[C@H](CO)[C@@H](O[C@@H]7O[C@@H](C)[C@H](O)[C@@H](O)[C@H]7O)[C@H](O)[C@H]6O[C@@H]6O[C@H](CO)[C@@H](O)[C@H](O)[C@H]6O)CC[C@]5(C)C4CC[C@]3(C)[C@H]1[C@@H]2C` (some centres undefined), the Potency in assay [1] and in assay [2] was 3.88 µM (active) throughout.
For the compound `COc1cc(-n2cnc3cc(-c4ccc(Cl)cc4)sc3c2=O)ccc1OCCN1CCCC1`, the Potency in assay [1] was 7.28 µM (active); in assay [2], 5.78 µM (active).
Take `CC(C)CCNC(=O)[C@H](CC(C)C)NC(=O)[C@H]1O[C@@H]1C(=O)O`: the Potency result in assay [1] and in assay [2] was “inactive” each time.
As for `C=C1C(=O)OC2C1CCC1(C)C(O)CCC(=C)C21` (centres undefined), the Potency in assay [1] was 18.3 µM (active); in assay [2] it was 16.3 µM (active).
For `CCN1CCN(Cc2ccc(NC(=O)c3ccc(C)c(Oc4ncnc5[nH]c(C)cc45)c3)cc2C(F)(F)F)CC1`, the Potency was 2.05 µM (active) in assay [1] and 2.3 µM (active) in assay [2].
The like results for `CC(C)C[C@H](C(=O)O)c1cc(-c2ccc(C(F)(F)F)cc2)cc(-c2ccc(C(F)(F)F)cc2)c1` were, in that order, 9.16 µM (active) and 11.5 µM (active).
`COc1cc(N2CCC(N3CCN(C)CC3)CC2)ccc1Nc1ncc(Cl)c(Nc2ccccc2P(C)(C)=O)n1`: the Potency was 3.65 µM (active) and 1.05 µM (active) in assay [1]; 4.09 µM (active) and 1.48 µM (active) in assay [2].
As to `C=CC(C)(C)C12CC3C(=O)N4C(CC5(C(C)(C)C=C)c6ccccc6NC45)C(=O)N3C1Nc1ccccc12` (centres undefined), the Potency result in assay [1] and in assay [2] was “inactive” in each case.
Take `O=C(Nc1cccc(C(F)(F)F)c1)Nc1ccc(Br)cc1-c1nn[nH]n1`: the Potency result in assay [1] and in assay [2] was “inactive” in each case.
In the case of `Cn1ccc(NC(=O)c2cc(Oc3ccc(C(=O)N4CCC4)c(F)c3)c3c(c2)OC(C)(C)C3)n1`, the Potency entry in assay [1] and in assay [2] was “inactive” each time.
Turning to `O=S(=O)(c1ccccc1)N(CC(F)(F)F)c1ccc(C(O)(C(F)(F)F)C(F)(F)F)cc1`, the Potency in assay [1] and in assay [2] was 23 µM (active) each time.
For `C=C1C(=O)O[C@@H]2C3C(=C(C)[C@@H](O)[C@@H](OC(=O)/C(=C/C)COC(C)=O)[C@@H]12)C(=O)[C@H]1O[C@@]31C` (some centres undefined), the Potency in assay [1] is 2.82 µM (active); in assay [2], 1.59 µM (active).
